From PubChem
Rows were chosen to be rich in hits. Some 3.5% of all compounds tested hit in one or more screens of this group.
FBW7 activator = FBW7 E3 ligase activators, primary screen, biochemical, AlphaScreen, human. AlphaScreen FBW7–phospho-cyclin E peptide binding, activator screen. 650,000 tested, 0.13% active. F-box/WD repeat-containing protein 7 (Homo sapiens), Q969H0. normalized activity (activation), % at 26.1 µM; in the data active means normalized activity above about 1.9%;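 further: purified mutant Fbw7 with reduced substrate affinity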
Target sequence (Q969H0 whole entry, looked up): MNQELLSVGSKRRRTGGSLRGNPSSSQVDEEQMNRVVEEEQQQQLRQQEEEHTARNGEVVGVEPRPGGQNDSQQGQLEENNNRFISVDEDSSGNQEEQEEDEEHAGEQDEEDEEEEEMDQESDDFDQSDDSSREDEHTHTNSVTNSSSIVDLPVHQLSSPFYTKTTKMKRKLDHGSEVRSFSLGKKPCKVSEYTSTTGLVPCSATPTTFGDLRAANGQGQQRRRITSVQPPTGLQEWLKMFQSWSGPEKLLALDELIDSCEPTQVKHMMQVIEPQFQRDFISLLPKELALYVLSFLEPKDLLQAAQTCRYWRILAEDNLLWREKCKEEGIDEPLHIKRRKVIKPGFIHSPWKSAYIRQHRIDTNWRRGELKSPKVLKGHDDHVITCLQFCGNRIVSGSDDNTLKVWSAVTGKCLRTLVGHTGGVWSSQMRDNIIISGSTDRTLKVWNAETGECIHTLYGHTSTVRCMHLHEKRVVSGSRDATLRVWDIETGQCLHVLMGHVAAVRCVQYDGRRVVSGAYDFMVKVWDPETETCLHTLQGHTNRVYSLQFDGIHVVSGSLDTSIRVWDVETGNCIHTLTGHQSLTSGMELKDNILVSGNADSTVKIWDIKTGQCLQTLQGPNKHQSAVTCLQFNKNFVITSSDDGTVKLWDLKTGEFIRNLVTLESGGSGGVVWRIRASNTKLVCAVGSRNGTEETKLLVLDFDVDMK
TEAD-YAP block = TEAD-YAP interaction inhibition, primary screen, TEAD-YAP interaction inhibitor project, luminescence, HEK-TIYL cells. TEAD-Gal4/YAP UAS-luciferase luminescence. inhibition, % at 9.12 µM. 640,000 tested, 1.4% active. AID 1259422, 2018; in the data active means inhibition above about 32%;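 further: 0% = median of test compound wells and 100% = reference inhibitor wells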
GPR151 activ = activators of human GPR151, primary screen, cell-based, PathHunter beta-arrestin, luminescence. G-protein coupled receptor 151 (Homo sapiens), Q8TDV0. PathHunter beta-arrestin GPR151 cells. activation, % at 11.2 µM. 650,000 tested, 1% active. AID 1508602, 2020; in the data active means activation above about 4.9%;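 further: 0% = median of compound wells and 100% = cells with positive control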
MITF inh = MITF inhibitors, primary screen, biochemical, AlphaScreen, human; Microphthalmia-associated transcription factor (Homo sapiens), O75030; AlphaScreen MITF homodimerization, bead proximity signal; inhibition, % at 2.6 µM; 650,000 tested, 0.91% active; in the data active means inhibition above about 50%;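 further: 0% = vehicle wells with protein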
The depositor's hits bear a star.

`COc1cc(NC(=O)c2cccc(C(=O)N3CCC(Nc4ccccc4Cl)CC3)c2)cc(OC)c1OC` gave FBW7 activator -1, TEAD-YAP block 4, GPR151 activ 2 and MITF inh 6.
Screening O=C(c1ccc(N2CCC(NCCc3cnccn3)CC2)cc1)N1CCc2ccccc2C1 returned FBW7 activator 0, TEAD-YAP block -5, GPR151 activ -1 and MITF inh 8.
CC(=O)Nc1ccccc1Nc1cc(Nc2ccc3c(c2)CC(=O)N3)ncc1C(F)(F)F was read as FBW7 activator 0, TEAD-YAP block 41*, GPR151 activ -1 and MITF inh 7.
Screening COC(=O)C1=CN(CCc2ccccc2)C=C(C(=O)OC)C1c1ccc2c(c1)OCO2 returned FBW7 activator 3.2*, TEAD-YAP block -3, GPR151 activ 0 and MITF inh 2.
Screening O=C(c1cc([N+](=O)[O-])ccc1N1CCCCC1)N1CCN(c2ccccc2)CC1 returned FBW7 activator 0, TEAD-YAP block 48*, GPR151 activ 1 and MITF inh -1.
For Cc1ccc2c(c1)CN(CC(=O)NC1CCc3ccccc31)CC(C)O2 (stereo not given) the results were FBW7 activator 0, TEAD-YAP block -10, GPR151 activ -2 and MITF inh -2.
Screening COc1cccc(-c2cn3nc(C)c(C)nc3n2)c1 returned FBW7 activator 0, TEAD-YAP block -2, GPR151 activ -7 and MITF inh 7.
Screening O=C(N/N=C/c1cccc(O)c1)c1n[nH]c2c1CCC2 returned FBW7 activator 0, TEAD-YAP block 46*, GPR151 activ -6 and MITF inh 11.
`Cc1csc(NC(=O)CSc2nnc(-c3ccccc3O)n2-c2ccccc2)n1` gave FBW7 activator 0, TEAD-YAP block 57*, GPR151 activ -1 and MITF inh -1.
Screening O=C(c1cc2cc(Br)ccc2oc1=O)N1CCSC1c1ccc(Cl)cc1 (stereo not given) returned FBW7 activator 0, TEAD-YAP block -5, GPR151 activ 0 and MITF inh 11.
`COC(=O)c1cccc(-n2c(C)cc(/C=C(\C#N)C(=O)Nc3ccccc3)c2C)c1` gave FBW7 activator 0, TEAD-YAP block 39*, GPR151 activ 0 and MITF inh -6.
For CNC(=O)/C(C#N)=C\c1cc(C)n(-c2ccc(Br)cc2)c1C the results were FBW7 activator 0, TEAD-YAP block 32*, GPR151 activ -1 and MITF inh 1.
For Oc1ccc(/C=N/Nc2ncc(C(F)(F)F)cc2Cl)c(O)c1O the results were FBW7 activator -1, TEAD-YAP block 7, GPR151 activ 2 and MITF inh 66*.
COc1ccc(CCN(C)C2CCCN(C(=O)CCc3cnccn3)C2)cc1OC (stereo not given) was read as FBW7 activator 0, TEAD-YAP block 2, GPR151 activ 0 and MITF inh 6.
`CC(=O)N1CCC(N(C(=O)Nc2ccc(Cl)c(Cl)c2)C2CCCC2)CC1` gave FBW7 activator 0, TEAD-YAP block 4, GPR151 activ 0 and MITF inh 0.
Screening Cc1nc(C)c(C(=O)N2CCCC(CCC(=O)N3CCN(c4ccccn4)CC3)C2)s1 (stereo not given) returned FBW7 activator 0, TEAD-YAP block 0, GPR151 activ 0 and MITF inh -1.
`Cc1ccc(O)c(NC(=O)c2nn(C34CC5CC(CC(C5)C3)C4)cc2[N+](=O)[O-])c1` gave FBW7 activator 0, TEAD-YAP block -10, GPR151 activ 1 and MITF inh -6.
O=C1c2cccc3cccc(c23)C(=O)N1CC(O)c1ccccc1 (stereo not given) was read as FBW7 activator 0, TEAD-YAP block -65, GPR151 activ 2 and MITF inh 9.
CCN(CC)c1ncnc(N)c1[N+](=O)[O-] was read as FBW7 activator 0, TEAD-YAP block 63*, GPR151 activ 0 and MITF inh 14.
For O=C(CCC(=O)N/N=C/c1ccc(O)cc1O)N/N=C\c1ccc(O)cc1O the results were FBW7 activator -1, TEAD-YAP block 6, GPR151 activ 1 and MITF inh 26.
COC(=O)c1cccc2c1NC(C(=O)O)C1CC=CC21 (stereo not given) was read as FBW7 activator 0, TEAD-YAP block 6, GPR151 activ 0 and MITF inh 76*.
For O=C1N/C(=C\c2ccc(N3CCOCC3)cc2)C(=O)N1Cc1ccccc1Cl the results were FBW7 activator 0, TEAD-YAP block -6, GPR151 activ 0 and MITF inh -13.
For COc1ccccc1/C=N/NC(=O)c1cc(-c2ccc(C)cc2)n[nH]1 the results were FBW7 activator 0, TEAD-YAP block 13, GPR151 activ -1 and MITF inh 14.
For CCc1ccc(N2C(=O)C(Cl)=C(Nc3cccc(OC)c3)C2=O)cc1 the results were FBW7 activator 0, TEAD-YAP block 54*, GPR151 activ 1 and MITF inh 13.
For CCOc1ccc(N2C(=O)NC(=O)/C(=C\c3ccc(O)c(OC)c3)C2=O)cc1 the results were FBW7 activator 0, TEAD-YAP block 3, GPR151 activ 1 and MITF inh 14.
Screening COC(=O)c1ccccc1NC(=O)NNC(=O)c1csc(C)c1-c1ccc(C)cc1 returned FBW7 activator 0, TEAD-YAP block 33*, GPR151 activ 2 and MITF inh 1.
Cc1ccccc1-n1c(SCC(=O)NC2CCCCNC2=O)nc2[nH]ncc2c1=O (stereo not given) was read as FBW7 activator 0, TEAD-YAP block 9, GPR151 activ 0 and MITF inh -4.
For COc1cccc(C2C(C(C)=O)=C(O)C(=O)N2c2nc3ccccc3s2)c1 (stereo not given) the results were FBW7 activator 0, TEAD-YAP block -46, GPR151 activ 0 and MITF inh 8.
COc1ccccc1N1C(=O)c2ccc(C(=O)Nc3cc([N+](=O)[O-])ccc3O)cc2C1=O was read as FBW7 activator 2.1*, TEAD-YAP block 8, GPR151 activ -1 and MITF inh -23.
COc1ccccc1CNC(=O)CN1C(=O)COc2cc(S(=O)(=O)NC(C)C)ccc21 was read as FBW7 activator 0, TEAD-YAP block 1, GPR151 activ -2 and MITF inh 0.
c1cn(-c2ccc(Nc3nc(NCCN4CCOCC4)c4ncn(-c5ccsc5)c4n3)cc2)cn1 was read as FBW7 activator 0, TEAD-YAP block 46*, GPR151 activ 1 and MITF inh -5.
COc1ccc(NC(=O)C2C3C=CC4(O3)C2C(=O)N(CCCN2CCOCC2)C4C(=O)NC2CCCC(C)C2C)cc1 (stereo not given) was read as FBW7 activator 0, TEAD-YAP block 6, GPR151 activ 3 and MITF inh -3.
O=C(Nc1cccc(Br)c1)c1cc(S(=O)(=O)N2CCCC2)ccc1Cl was read as FBW7 activator 1, TEAD-YAP block 35*, GPR151 activ -1 and MITF inh 10.
`CC(C)(C)C(=O)OCCN1C(=O)c2cccc3c(N4CCOCC4)ccc(c23)C1=O` gave FBW7 activator 0, TEAD-YAP block -11, GPR151 activ 0 and MITF inh 0.
COc1cc(Nc2nccn3c(-c4ccco4)cnc23)cc(OC)c1OC was read as FBW7 activator 0, TEAD-YAP block 57*, GPR151 activ 0 and MITF inh 17.
`Cc1ccc2c(Cl)c(C(=O)Nc3ncccn3)sc2c1` gave FBW7 activator 1, TEAD-YAP block 51*, GPR151 activ -4 and MITF inh 3.
